Among the data in PubChem BioAssay are z-score and composite z-score values, retold here.

Calls of active or inactive are those of the source.

Assay [1] can be described thus: optical density shifts of acrAB sulA E. coli – strain DRC41, OD650, 48 h, E. coli filamentation inducer project, primary screen (AID 1152).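 Further: E. coli MC1000 strain DRC41 lacking acrAB efflux pump and sulA.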 Particulars: higher = more signal, called active from +8 up or from −8 down.
Assay [2] can be described thus: probe aLefty1 binding on compound microarray – biochemical, small-molecule microarray, 635/667 nm fluorescence, primary screen (AID 1153).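 Further: score merges spot fluorescence with signal-to-noise ratio from the scanned slide images.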 The following applies: higher = more signal.
A short description of assay [3]: plasmodial surface anion channel blockers, osmotic lysis – cell-based, P. falciparum Indochina, OD700, 1 h, primary screen (AID 1154). The following applies: P. falciparum Indochina infected RBC osmotic lysis, higher = more signal, called active from +8 up or from −8 down.
Assay [4] in a line: plasmodial surface anion channel blockers, osmotic lysis – cell-based, P. falciparum Indochina, OD700, 2 h, primary screen (AID 1155).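 Further: lysis reports solute entry through the parasite surface anion channel PSAC.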 Particulars: P. falciparum Indochina infected erythrocytes, higher = more signal, called active from +8 up or from −8 down.
Assay [5] can be described thus: changes in parasitized red cell lysis, either direction – P. falciparum Indochina, OD700, 3 h, PSAC antagonist project, primary screen (AID 1156). Particulars: P. falciparum-infected erythrocytes, osmotic lysis, higher = more signal, called active from +8 up or from −8 down.
Assay [6] is described as follows: plasmodial surface anion channel blockers, osmotic lysis – cell-based, P. falciparum Indochina, OD700, 18 h, primary screen (AID 1157). Particulars: P. falciparum Indochina infected erythrocytes, osmotic lysis OD700, 18 h; higher = more signal, called active from +8 up or from −8 down.
A short description of assay [7]: S6 kinase pathway phospho-S6 level changes – cell-based, A549, cytoblot, luminescence, serum-stimulated, primary screen (AID 1158).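 Further: serum-stimulated A549 lung adenocarcinoma cells; signal is phosphorylated S6 detected by cytoblot immunostaining with HRP secondary.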 Particulars: 5 h, higher = more signal.
The target of assay [8] is NADPH oxidase 2 (Homo sapiens) (UniProt P04839). Description: compounds shifting NOX2 Amplex Red fluorescence – cell-based, HEK293-NOX2, PMA-stimulated, NOX inhibitor project, primary screen (AID 1159). Further: test concentration not given here. The following applies: 45 min, higher = more signal, called active from +8 up or from −8 down.
NADPH oxidase 2 (Homo sapiens), sequence (P04839 whole entry, looked up): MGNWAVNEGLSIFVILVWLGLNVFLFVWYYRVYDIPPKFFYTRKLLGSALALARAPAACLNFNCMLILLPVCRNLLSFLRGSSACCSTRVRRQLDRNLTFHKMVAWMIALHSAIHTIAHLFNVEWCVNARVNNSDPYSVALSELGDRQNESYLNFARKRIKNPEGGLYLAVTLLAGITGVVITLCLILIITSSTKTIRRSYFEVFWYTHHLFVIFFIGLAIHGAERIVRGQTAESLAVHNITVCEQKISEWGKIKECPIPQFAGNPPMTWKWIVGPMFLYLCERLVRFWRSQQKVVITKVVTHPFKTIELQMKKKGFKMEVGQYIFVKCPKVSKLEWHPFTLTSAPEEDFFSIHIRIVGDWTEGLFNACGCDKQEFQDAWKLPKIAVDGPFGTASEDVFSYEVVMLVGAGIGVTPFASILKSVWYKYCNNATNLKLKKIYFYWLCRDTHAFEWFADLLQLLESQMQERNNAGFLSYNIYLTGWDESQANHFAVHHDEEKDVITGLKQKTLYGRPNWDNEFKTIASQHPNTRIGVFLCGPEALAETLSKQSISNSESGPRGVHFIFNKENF
In assay [9] the target is NADPH oxidase 4 (Homo sapiens) (UniProt Q9NPH5). Description: compounds shifting NOX4 Amplex Red fluorescence – cell-based, HEK293-NOX4, tetracycline-induced, NOX inhibitor project, primary screen (AID 1160). Particulars: HEK293-NOX4, Amplex Red H2O2 fluorescence, 45 min; higher = more signal, called active from +8 up or from −8 down.
NADPH oxidase 4 (Homo sapiens), sequence (Q9NPH5 whole entry, looked up): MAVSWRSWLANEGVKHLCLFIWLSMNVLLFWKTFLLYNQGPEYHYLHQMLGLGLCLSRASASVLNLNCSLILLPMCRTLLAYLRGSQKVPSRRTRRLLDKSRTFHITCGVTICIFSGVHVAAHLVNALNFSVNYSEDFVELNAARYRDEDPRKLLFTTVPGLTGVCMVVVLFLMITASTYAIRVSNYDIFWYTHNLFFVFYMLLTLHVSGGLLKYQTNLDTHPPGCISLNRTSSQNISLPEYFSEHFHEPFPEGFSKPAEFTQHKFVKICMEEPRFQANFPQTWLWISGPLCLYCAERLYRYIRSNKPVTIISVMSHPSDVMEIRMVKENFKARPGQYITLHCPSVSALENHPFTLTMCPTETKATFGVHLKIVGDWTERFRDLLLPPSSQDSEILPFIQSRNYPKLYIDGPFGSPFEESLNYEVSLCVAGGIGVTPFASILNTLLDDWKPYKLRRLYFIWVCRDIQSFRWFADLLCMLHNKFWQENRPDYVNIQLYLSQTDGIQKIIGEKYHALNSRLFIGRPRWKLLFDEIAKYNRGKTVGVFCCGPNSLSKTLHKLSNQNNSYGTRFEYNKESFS
Assay [10] has as its target NADPH oxidase 5 (Homo sapiens) (UniProt Q96PH1). Description: compounds shifting NOX5 Amplex Red fluorescence – cell-based, HEK293-NOX5, NOX inhibitor project, primary screen (AID 1161). The following applies: HEK293-NOX5, ionomycin, 45 min, higher = more signal.
Assay [11] can be described thus: compound effects on lung adenocarcinoma cell viability – A549, calcein-AM fluorescence, 48 h, basal, profiling panel (AID 1162). Further: test concentration not given here. Particulars: higher = more signal.
Assay [12] in a line: compound effects on differentiated 3T3-L1 adipocyte viability – cell-based, 3T3-L1 adipocytes, calcein-AM fluorescence, 48 h, basal, profiling panel (AID 1163). Further: test concentration not given here. Particulars: 3T3-L1 adipocytes viability, higher = more signal.
Assay [13] is described as follows: compound effects on hepatocellular carcinoma cell viability – HepG2, calcein-AM fluorescence, 48 h, basal, profiling panel (AID 1164). Further: test concentration not given here. Particulars: higher = more signal.
Assay [14] can be described thus: compound effects on multiple myeloma cell viability – MM1S, calcein-AM fluorescence, 48 h, basal, profiling panel (AID 1165).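 Further: viability of MM1S multiple myeloma cells under basal unstimulated conditions; test concentration not given here.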 Particulars: higher = more signal.
Assay [15] can be described thus: calcein-AM signal in unstimulated myeloma cells – cell-based, calcein-AM fluorescence, 48 h, PK04 Diversity Set, profiling panel (AID 1166).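 Further: cells grown under basal conditions without added stimulus; test concentration not given here.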 Particulars: RPMI8226 myeloma viability, higher = more signal.
A short description of assay [16]: JC-1 mitochondrial signal, unstimulated HepG2 cells – cell-based, JC-1 fluorescence, 24 h, 100 nL compound, profiling panel (AID 1167). Further: test concentration not given here. Particulars: HepG2 mitochondrial potential, higher = more signal.
A short description of assay [17]: JC-1 mitochondrial signal, unstimulated adipocytes – cell-based, JC-1 fluorescence, 3T3-L1 adipocytes, 24 h, 100 nL compound, profiling panel (AID 1168). Further: test concentration not given here. The following applies: JC-1 mitochondrial fluorescence, higher = more signal, called active from +8 up or from −8 down.
Assay [18] in a line: JC-1 mitochondrial signal, unstimulated myeloma cells – cell-based, JC-1 fluorescence, RPMI8226, 24 h, 100 nL compound, profiling panel (AID 1169). Further: test concentration not given here. Particulars: JC-1 mitochondrial potential fluorescence, higher = more signal.
A short description of assay [19]: JC-1 mitochondrial signal, unstimulated MM1S myeloma – cell-based, JC-1 fluorescence, 24 h, 100 nL compound, profiling panel (AID 1170). Further: test concentration not given here. Particulars: MM1S mitochondrial potential, higher = more signal.
Assay [20] is described as follows: resazurin metabolic signal in A549 cells – cell-based, resazurin fluorescence, 24 h, PK04 Diversity Set, profiling panel (AID 1171). Further: test concentration not given here. The following applies: A549 viability, higher = more signal, called active from +8 up or from −8 down. On the technique in general: Resazurin is reduced to fluorescent resorufin, in cell work by metabolically active cells.

NADPH oxidase 5 (Homo sapiens), sequence (Q96PH1 whole entry, looked up): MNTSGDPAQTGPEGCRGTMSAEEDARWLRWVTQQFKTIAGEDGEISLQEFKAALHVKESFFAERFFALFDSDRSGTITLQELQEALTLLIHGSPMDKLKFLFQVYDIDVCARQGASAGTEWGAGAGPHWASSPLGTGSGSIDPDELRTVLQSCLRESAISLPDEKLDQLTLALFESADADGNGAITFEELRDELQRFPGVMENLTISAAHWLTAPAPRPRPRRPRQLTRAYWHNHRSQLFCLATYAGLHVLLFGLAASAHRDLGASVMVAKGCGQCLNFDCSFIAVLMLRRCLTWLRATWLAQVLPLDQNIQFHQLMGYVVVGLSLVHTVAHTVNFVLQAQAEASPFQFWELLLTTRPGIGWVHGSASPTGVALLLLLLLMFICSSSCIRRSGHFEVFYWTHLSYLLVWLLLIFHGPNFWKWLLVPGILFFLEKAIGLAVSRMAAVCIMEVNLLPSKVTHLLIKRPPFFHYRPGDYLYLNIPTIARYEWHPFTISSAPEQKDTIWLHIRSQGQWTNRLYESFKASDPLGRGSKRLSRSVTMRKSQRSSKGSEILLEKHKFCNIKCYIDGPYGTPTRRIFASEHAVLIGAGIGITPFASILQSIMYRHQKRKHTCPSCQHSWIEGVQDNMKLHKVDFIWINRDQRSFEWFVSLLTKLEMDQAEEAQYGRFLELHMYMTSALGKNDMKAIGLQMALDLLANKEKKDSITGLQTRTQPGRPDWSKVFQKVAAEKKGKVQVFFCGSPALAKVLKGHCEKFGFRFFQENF

On to `CCOC(=O)[C@H](CC(C)C)NC(=O)CCC1CC(OC(=O)NCc2cccc3ccccc23)CC2(CCCC(COC(=O)NCCCN3CCCC3=O)O2)O1` (stereo not given in full), for which the z-score in [1] is 0.261 (inactive); in assay [3], 0.51 (inactive); in assay [4] it was 0.936 (inactive); in assay [5] it was 0.662 (inactive); in assay [6], 0.295 (inactive); in assay [7] it was 0.285. Moreover, the z-score in [8] is 1.51 (inactive); in assay [9], 0.133 (inactive); in [10], -0.877; in [11], 0.367; in assay [12] it was 1.15; in [13], -0.839. Besides, the z-score in [14] was -0.0471; in assay [15], -1.31; in assay [16], 0.106; in assay [17], -0.636 (inactive); in assay [18], -0.555; in assay [19] it was -1.15. The z-score in assay [20] was 0.489 (inactive). Besides, the composite z-score in assay [2] was -0.177.

Regarding `COCCNC(=O)OCC1CCCC2(CC(OC(=O)NCc3ccc4c(c3)OCO4)CC(CCC(=O)N[C@@H](C)C(=O)OC)O2)O1` (stereo not given in full), the z-score in [1] is -0.982 (inactive); in [3] it was -1.19 (inactive); in [4] it was 0.276 (inactive); in [5] it was 0.0971 (inactive); in [6], 0.296 (inactive); in assay [7], -0.472. Further, the z-score in assay [8] was 1.1 (inactive); in assay [9], 1.29 (inactive); in assay [10], 0.89; in [11], 0.122; in [12] it was -0.0741; in assay [13] it was -1.29. Also, the z-score is 0.463 in assay [14]; -2.51 in [15]; -0.802 in assay [16]; -0.628 (inactive) in assay [17]; 0.934 in assay [18]; -0.318 in [19]. Moreover, the z-score in [20] is 1.66 (inactive). This compound also showed a composite z-score in assay [2] of 0.0341.

Regarding `C=COC[C@@H]1CN2[C@@H](CC[C@@H](C)[C@@H]2c2ccc(Br)cc2)C(=O)O1`, the z-score in [1] is -0.778 (inactive); in assay [3], 2.08 (inactive); in assay [4] it was -0.0728 (inactive); in assay [5], 0.429 (inactive); in [6], -0.959 (inactive); in assay [7], 0.993. The z-score is 0.723 (inactive) in assay [8]; -0.595 (inactive) in assay [9]; -1.14 in assay [10]; -0.0396 in assay [11]; 0.566 in assay [12]; -0.388 in [13]. The z-score in assay [14] was -1.04; in [15], -0.731; in [16], -0.284; in assay [17], 0.347 (inactive); in assay [18], -0.795; in assay [19], -0.228. Further, the z-score in assay [20] was 0.378 (inactive). Moreover, in assay [2], the composite z-score was -0.0984.

In the case of `COC(=O)[C@H](C)NC(=O)CCC1CC(OC(=O)NCc2ccc3c(c2)OCO3)CC2(CCCC(COC(=O)NCC(c3ccccc3)c3ccccc3)O2)O1` (stereo not given in full), the z-score in assay [1] is 0.246 (inactive); in assay [3] it was 17.6 (active); in assay [4], 4.8 (inactive); in [5] it was 1.34 (inactive); in assay [6] it was -0.685 (inactive); in assay [7], 3.66. Further, the z-score is -1.25 (inactive) in assay [8]; -1.5 (inactive) in [9]; -3.77 in [10]; -0.641 in assay [11]; 0.155 in [12]; -2.9 in assay [13]. The z-score in assay [14] is -3.53; in assay [15], -3.99; in assay [16], -1.01; in [17] it was -0.013 (inactive); in assay [18], -0.0228; in [19] it was -0.794. Moreover, in assay [20], the z-score is 1.76 (inactive). This compound registered a composite z-score in [2] of -0.0969.
